The sample as a whole holds a higher share of hits than the screen did.
DT40 TDP1 no CPT = qHTS for Inhibitors of human tyrosyl-DNA phosphodiesterase 1 (TDP1): qHTS in cells in absence of CPT; DT40 Tdp1-/- hTDP1 cells, no CPT, ATP luminescence, 48 h; Potency, µM (titrated, usually from 46.2 µM), actives largely listed as inhibitors; actives 15% (n = 420,000); note: nearly all actives have a fitted effect of over 55% in size
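Chicken DT40 Tdp1-/- cells complemented with human TDP1, screened without camptothecin (DMSO vehicle only), 400 cells/well. Compounds pin-transferred, cells incubated at 37 °C for at least 48 hr. Growth read as ATP-dependent luminescence (CellTiter-Glo, 30 min at RT).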
TDP1 cell CPT = growth inhibition of DT40 Tdp1-/-;hTDP1 cells with camptothecin (screen for TDP1 inhibitors); actives 12% (n = 420,000); Potency, µM (series often up to 46.2 µM), hits mostly inhibitors; chicken DT40 Tdp1-/-;hTDP1 cells + 20 nM CPT, ATP luminescence, 48 h; note: nearly all actives have a fitted effect of over 55% in size
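Cell growth measured by CellTiter-Glo luminescence after a minimum 48 h, 37 C compound exposure with 20 nM CPT in Tdp1-knockout DT40 cells stably expressing hTDP1, seeded 400/well; qHTS titration format.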
12-LOX inh = blocks human arachidonate 12S-lipoxygenase. actives 1.1% (n = 580,000). P18054. AID 1671190. purified 12hLO, xylenol orange hydroperoxide absorbance. Potency, µM (titrated, usually from 108 µM), hits mostly inhibitors
Target sequence (P18054 whole entry, looked up): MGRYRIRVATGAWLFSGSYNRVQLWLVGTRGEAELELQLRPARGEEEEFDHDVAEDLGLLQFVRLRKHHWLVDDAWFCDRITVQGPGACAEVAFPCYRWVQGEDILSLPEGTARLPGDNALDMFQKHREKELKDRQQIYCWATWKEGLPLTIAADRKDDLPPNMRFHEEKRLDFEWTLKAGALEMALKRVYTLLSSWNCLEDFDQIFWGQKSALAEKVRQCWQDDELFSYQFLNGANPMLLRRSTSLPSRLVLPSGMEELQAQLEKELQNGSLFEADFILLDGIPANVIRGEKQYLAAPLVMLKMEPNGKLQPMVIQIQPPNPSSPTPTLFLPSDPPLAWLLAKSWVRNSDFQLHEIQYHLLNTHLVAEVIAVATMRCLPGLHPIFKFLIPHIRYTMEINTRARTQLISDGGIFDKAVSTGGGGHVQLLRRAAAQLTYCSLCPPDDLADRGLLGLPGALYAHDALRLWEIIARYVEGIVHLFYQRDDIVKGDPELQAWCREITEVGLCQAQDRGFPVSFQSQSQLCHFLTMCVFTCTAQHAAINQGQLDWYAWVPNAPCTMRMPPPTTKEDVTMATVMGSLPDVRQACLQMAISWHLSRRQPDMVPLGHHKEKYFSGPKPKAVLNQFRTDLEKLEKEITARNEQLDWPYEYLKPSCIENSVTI
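Hydroperoxide product was detected by ferrous iron/xylenol orange as the 573 to 405 nm absorbance ratio. Arachidonic acid at 40 uM (final) was turned over for 30 min at room temperature by 150 nM human 12hLO, pH 7.0 Hepes buffer, after 15 min compound preincubation.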
IL-1B inflam inh = blocks inflammasome-driven IL-1 beta release | THP-1 LPS/ATP IL-1B secretion, AlphaLISA, 16 h; active compounds read low | activity change, % at 57.5 µM | actives 4.7% (n = 360,000); in the data active = activity change below about -50%; inconclusive = mostly about -30% to -49%
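THP-1 cells pretreated 1 hr with compounds (up to 57.5 uM final), then stimulated with LPS (250 ng/mL final) plus ATP (1.25 mM final); secreted IL-1B measured by AlphaLISA after 16 hr, decreased signal indicating inhibition.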
HT1080NT lethal = kills 2HG-producing HT-1080-NT fibrosarcoma cells | actives 1.6% (n = 360,000) | HT-1080-NT fibrosarcoma viability, CellTiter-Glo ATP luminescence, 48 h | Potency, µM (doses to about 46.1 µM), actives largely listed as cytotoxic;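 note: NT is the 2HG producing partner of a matched IDH1 knockdown line; nearly all actives have a fitted effect of over 55% in size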
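Viability of the 2HG-overproducing fibrosarcoma line after 48 hours of compound exposure at 37 degrees C was determined by luminescence with CellTiter-Glo, and concentration-effect curves were then fitted and categorized.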
HT1080 IDH1KD tx = toxicity to HT-1080 IDH1 knockdown cells (counter line). actives 2% (n = 360,000). AID 686971. Potency, µM (doses to about 46.1 µM), usual class: cytotoxic. HT-1080 IDH1 knockdown viability, ATP luminescence, 48 h
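Viability of IDH1-knockdown HT-1080 fibrosarcoma cells was assessed by CellTiter-Glo after 48 h at 37 °C with titrated compound; concentration-effect curves were classified by fit quality and response size.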
Hits are given with their value; 0 = inactive; ? = inconclusive; - = no result shown; [ ] = another dose, or the depositor's remark. Unless noted, calls come from the whole dose curve; as a rule, active = well fitted curve in the direction sought with a large enough effect; inconclusive = small, poorly fitted or top-dose-only effect, or another doubt; inactive = no such curve, though single readings can be large; an effect the other way counts as inactive or inconclusive.

SMILES | DT40 TDP1 no CPT | TDP1 cell CPT | 12-LOX inh | IL-1B inflam inh | HT1080NT lethal | HT1080 IDH1KD tx
O=C(CC(SCCO)c1ccc2c(c1)OCO2)c1cccs1 (configuration not stated) | 12µM | 12µM | 0 | -75 | ? | ?
CC1(C)CC(NC(=O)c2nc(-c3ccc4[nH]ccc4c3)no2)CC(C)(C)N1 | - | - | 0 | - | - | -
O=S(=O)(Nc1nc(-c2ccco2)c(-c2ccco2)s1)c1ccc(F)cc1F | 0 | 0 | 7.9µM | 0 | 0 | 0
N#Cc1ccc(CSc2ccccc2C(=O)Nc2ccc3c(c2)OCCCO3)cc1 | - | - | 14µM | - | - | -
O=C1NC[C@H](CCCCN2C[C@H](Cc3ccc(O)cc3)N(CC3CCCCC3)C(=O)C2=O)N(CC2CCCCC2)C1=O | 0 | 0 | 45µM | 0 | 0 | 0
O=C(c1ccc(F)cc1)N(Cc1cccs1)c1ccc(F)cc1 | - | - | 0 | - | - | -
CCc1ccc(-c2cc(C)no2)cc1S(=O)(=O)N1CCN(C(=O)c2ccco2)CC1 | 21µM | 0 | 0 | 0 | 0 | 0
CCOC(=O)c1oc2ccccc2c1NC(=O)c1cccc(OC)c1 | 18µM | 13µM | 0 | 0 | 0[9.24 µM] | 0
CN1c2ccc([N+](=O)[O-])cc2N(C)C1(C)c1ccccc1 (configuration not stated) | ? | ? | 0 | 0 | ? | ?
Cc1cc(C)c2nccc(/C=C/c3ccc(N(C)C)cc3)c2c1 | 10µM | 11.2µM | - | - | - | -
COc1cccc(N2CCN(C(=O)CNC(=O)c3sc4ccccc4c3Cl)CC2)c1 | ? | ? | 0 | 0 | 0 | 0
CCCCCCCCNc1ccccc1S(=O)(=O)NCc1ccccc1 | 18.4µM | ? | 0 | 0 | ? | ?
CCNC(=S)NN(c1ccccc1)c1ccccc1 | 0 | 0 | ? | 0 | 0 | 0
COC(=O)c1cccc(C(=O)N[C@H]2CO[C@H]3[C@@H]2OC[C@H]3OC(=O)Nc2cccc(C(F)(F)F)c2)c1 | - | - | 0 | - | - | -
COC(=O)c1cc(OC)c(OC)cc1NC(=O)C1CCC(=O)N1S(=O)(=O)c1ccc(C)cc1 (configuration not stated) | 18µM | 21µM | ? | 0 | 0 | 0
Cc1cc(C)c2oc(C(=O)N3CCC(Cc4ccccc4)CC3)cc(=O)c2c1 | - | - | 0 | - | - | -
O=C1CN(C(=O)COC(=O)CCS(=O)(=O)c2ccccc2Cl)c2ccccc2N1 | ? | 18µM | 0 | 0 | 0 | 0
O=C(Cc1cccs1)Nc1c(NC2CCCC2)c2ccccc2oc1=O | - | - | 0 | - | - | -
O=S(=O)(c1ccccc1)N1N=C(c2cccs2)CC1c1ccc(Br)cc1 (configuration not stated) | 15µM | 23µM | 0 | 0 | 0 | 0
O=C1/C(=C/c2ccco2)SC(=S)N1C1CCS(=O)(=O)C1 (configuration not stated) | 16µM | 15µM | ? | 0 | 0 | 0
Cc1ccc(C)c(C(=O)NCc2nnc3ccc(-c4ccc(C)c(C)c4)nn23)c1 | - | - | 0 | - | - | -
CCCN1CNC(=S)N(N2CN(CCC)CNC2=S)C1 | - | - | 13µM | - | - | -
O=C(Oc1ccc(Sc2ccc(OC(=O)C3CC3)cc2)cc1)C1CC1 | - | - | 0 | - | - | -
Cc1cc(OCC(=O)Nc2cccc(S(=O)(=O)NC3=NCCCCC3)c2)ccc1Cl | 2.6µM | ? | 0 | ? | 0 | 0
COc1ccc(NC(=O)c2ccc3c(=O)n4nc(Nc5cc(C)ccc5C)sc4nc3c2)cc1 | 5.8µM | 6.51µM | ? | - | - | -
CCOc1ccc(/C=C(\C#N)C(=O)NC2CC2)c(OCC)c1 | 0 | 0 | 0 | -54 | 0 | 0
COc1ccc([N+](=O)[O-])cc1NC(=O)CSc1ccc2ccccc2c1 | ? | 23µM | ? | 0 | ? | 0
